Each structure is given as a SMILES string. Screen size: about 39,000 compounds; about 3,300 (8.5%) were called active. What follows is part of a selection rich in actives, with near analogues and random picks from the rest.

This assay deals with HepG2. Nature of the assay: cytotoxicity call (relative viability < 0.9). To be noted: 10 µM.
In the case of `C[C@@H]1CCCCO[C@H](CN(C)Cc2ccc(C(F)(F)F)cc2)[C@@H](C)CN([C@@H](C)CO)C(=O)c2cc(NC(=O)CCC(F)(F)F)ccc2O1`, the cytotoxicity call is “inactive”.
In the case of `CC(=O)N(C)C[C@H]1Oc2ncc(C#C[C@H](C)O)cc2C(=O)N([C@@H](C)CO)C[C@H]1C` it was “inactive”; in that of `COc1cccc(C#Cc2ccc3c(c2)O[C@@H](CN(C)C(C)=O)[C@H](C)CN([C@@H](C)CO)S3(=O)=O)c1`, “inactive”; in that of `O=C(NCCCN1CCOCC1)[C@@H]1[C@@H](CO)[C@@H]2Cn3c(ccc(C4=CCCCC4)c3=O)[C@H]1N2`, “inactive”.
With `C[C@H](CO)N1C[C@H](C)[C@@H](CN(C)Cc2ccc(Oc3ccccc3)cc2)Oc2ccc(NC(=O)NC3CCCCC3)cc2CC1=O` the entry was “inactive”.
On to `O=C(Cn1cnnn1)NS(=O)(=O)c1ccccc1`, for which the cytotoxicity call was “inactive”.
In the case of `C[C@@H]1CN([C@@H](C)CO)C(=O)Cc2cc(NC(=O)Nc3ccccc3)ccc2O[C@H]1CN(C)S(=O)(=O)c1cn(C)cn1` it was “inactive”.
With `C[C@@H]1CN([C@H](C)CO)C(=O)c2cccc(NC(=O)c3ccncc3)c2O[C@H]1CN(C)S(=O)(=O)c1cccs1` the entry was “inactive”.
With `Cc1ccc(S(=O)(=O)N(C)C[C@@H]2Oc3ccc(NC(=O)C4CC4)cc3C(=O)N([C@@H](C)CO)C[C@H]2C)cc1` the entry was “active”.
Regarding `C[C@H]1CN([C@@H](C)CO)C(=O)c2cc(-c3ccc(F)cc3)cnc2O[C@H]1CN(C)C(=O)Cc1ccccn1`, the cytotoxicity call is “inactive”.
In the case of `C[C@@H]1CN([C@H](C)CO)C(=O)c2cc(NC(=O)Nc3ccc(C(F)(F)F)cc3)ccc2O[C@@H]1CN(C)CC1CCCCC1` it was “active”; in that of `Cc1ccc(S(=O)(=O)Nc2ccc3c(c2)C(=O)N([C@H](C)CO)C[C@H](C)[C@H](CN(C)Cc2ccc(Oc4ccccc4)cc2)O3)cc1`, “inactive”.
With `Cc1ccc(S(=O)(=O)Nc2ccc3c(c2)C(=O)N([C@@H](C)CO)C[C@H](C)[C@H](CN(C)C(=O)Nc2cccc4ccccc24)OCCCC[C@@H](C)O3)cc1` the entry was “inactive”; with `C[C@H]1CCCCO[C@@H](CN(C)S(=O)(=O)c2ccccc2)[C@@H](C)CN([C@@H](C)CO)C(=O)c2cc(NC(=O)NC3CCCCC3)ccc2O1`, “inactive”; with `C[C@@H]1CN([C@@H](C)CO)C(=O)c2cc(C#Cc3ccc(F)cc3)cnc2O[C@@H]1CN(C)CC1CCOCC1`, “inactive”.
In the case of `CCOC(=O)C(CCc1ccccc1)NC1CCc2ccccc2N(CC(=O)O)C1=O.Cl` (stereo not drawn) it was “inactive”; in that of `COC(=O)CN(C)c1nnc(N)s1`, “inactive”; in that of `N=c1cc(N2CCCCC2)nc(N)n1OS(=O)(=O)O`, “inactive”.
On to `COc1ccc(S(=O)(=O)N(C)C[C@H]2OCCCC[C@@H](C)Oc3ccc(NC(=O)Nc4ccc(F)cc4)cc3C(=O)N([C@@H](C)CO)C[C@@H]2C)cc1`, for which the cytotoxicity call was “inactive”.
For `Cc1noc(C)c1S(=O)(=O)N(C)C[C@@H]1Oc2c(NS(=O)(=O)c3ccccc3)cccc2C(=O)N([C@H](C)CO)C[C@@H]1C`, the cytotoxicity call is “inactive”.
In the case of `C[C@@H]1CN([C@H](C)CO)C(=O)c2cc(NC(=O)Nc3ccc(F)cc3)ccc2O[C@H]1CN(C)Cc1ccc(Cl)c(Cl)c1` it was “inactive”.
In the case of `C[C@H](CO)N1C[C@H](C)[C@@H](CN(C)Cc2ccc3c(c2)OCO3)OCCCC[C@H](C)Oc2ccc(NS(=O)(=O)c3ccccc3)cc2C1=O` it was “inactive”.
With `CC(C)N1CC=C[C@@]23O[C@@H]4C=CCOC(=O)[C@@H]4[C@H]2C(=O)N(CCCCCO)[C@@H]3C1=O` the entry was “inactive”; with `COc1ccc(S(=O)(=O)N(C)C[C@H]2OCCCC[C@H](C)Oc3ccc(NC(=O)C4CCCCC4)cc3C(=O)N([C@H](C)CO)C[C@@H]2C)cc1`, “active”; with `Cc1noc(C)c1NC(=O)Nc1ccc2c(c1)C(=O)N([C@H](C)CO)C[C@H](C)[C@H](CN(C)CC1CCCCC1)OCCCC[C@@H](C)O2`, “inactive”.
With `C[C@@H]1CN([C@@H](C)CO)C(=O)c2cccc(NC(=O)CCCCCC(=O)Nc3ccccc3N)c2O[C@@H]1CN(C)CC1CCCCC1`, the cytotoxicity call is “active”.
In the case of `COc1ccc([Si](C)(C)[C@@H]2[C@@H](CC(=O)N(CCO)Cc3ccccc3)O[C@]3(C(=O)N(C)c4c(Br)cc(C)cc43)[C@H]2C)cc1` it was “inactive”; in that of `C[C@H](CO)N1C[C@H](C)[C@@H](CN(C)S(=O)(=O)c2ccc(Cl)cc2)OCCCC[C@H](C)Oc2ccc(NC(=O)NC3CCCCC3)cc2C1=O`, “active”; in that of `C[C@@H]1CN([C@@H](C)CO)C(=O)CCCn2cc(nn2)CO[C@@H]1CN(C)S(=O)(=O)c1ccc(C#N)cc1`, “inactive”.
In the case of `C=CCC[C@H](Cc1ccc(F)cc1)C(=O)OC[C@@H](Cc1c[nH]c2ccccc12)NC(=O)[C@@H](CC=C)CC(=O)N(CCO)Cc1ccccc1` it was “active”.
In the case of `C[C@H]1CN([C@@H](C)CO)C(=O)c2cccc(NC(=O)Nc3cccc4ccccc34)c2O[C@H]1CN(C)Cc1ccc(C(=O)Nc2ccccc2N)cc1` it was “active”; in that of `c1cn2c3c(n1)CCCc3c1cc(C3CCCCC3)ccc12`, “inactive”.
Turning to `C[C@H]1CCCCO[C@@H](CN(C)S(=O)(=O)c2ccc(Cl)cc2)[C@@H](C)CN([C@@H](C)CO)C(=O)c2cc(NC(=O)CCC(F)(F)F)ccc2O1`, the cytotoxicity call is “inactive”.
In the case of `C[C@@H]1CCCCO[C@@H](CN(C)C(=O)Nc2cccc3ccccc23)[C@H](C)CN([C@@H](C)CO)C(=O)c2cc(NC(=O)CCC(F)(F)F)ccc2O1` it was “inactive”.
In the case of `C[C@@H]1CN([C@H](C)CO)C(=O)c2cc(NC(=O)CCC(F)(F)F)ccc2O[C@@H]1CN(C)Cc1ccc(Cl)c(Cl)c1` it was “inactive”.
With `COCC(=O)Nc1ccc2c(c1)OC[C@H](C)N(C(=O)Cc1cccnc1)C[C@H](C)[C@@H](OC)CN(C)C2=O` the entry was “inactive”; with `Cc1ccccc1-c1ccc2c(c1)O[C@@H](CN(C)C(=O)Nc1ccc(C(F)(F)F)cc1)[C@@H](C)CN([C@@H](C)CO)S2(=O)=O`, “inactive”.
`Cc1c(CN2CCC(Nc3ncnc4sc(CC(F)(F)F)cc34)CC2)ccc2c1cc(C#N)n2Cc1cn[nH]c1`: the cytotoxicity call is “active”.
In the case of `C[C@H](CO)N1C[C@H](C)[C@@H](CN(C)Cc2ccc(O)cc2)OCc2ccccc2-c2c(n(C)c3ccccc23)C1=O` it was “inactive”.
In the case of `Cc1noc(C)c1S(=O)(=O)N(C)C[C@H]1OCCCC[C@H](C)Oc2ccc(NC(=O)Nc3ccccc3)cc2C(=O)N([C@H](C)CO)C[C@@H]1C` it was “inactive”; in that of `COc1ccc(NC(=O)Nc2ccc3c(c2)C(=O)N([C@H](C)CO)C[C@@H](C)[C@H](CN(C)C(=O)NC2CCCCC2)OCCCC[C@H](C)O3)cc1`, “inactive”.
With `Cc1ccc(S(=O)(=O)Nc2ccc3c(c2)C(=O)N([C@H](C)CO)C[C@@H](C)[C@H](CN(C)C(=O)Nc2cccc4ccccc24)OCCCC[C@H](C)O3)cc1` the entry was “active”; with `CCOC(=O)[C@H]1C/C=C/C[C@H](C(=O)OCC)C(=O)O[C@H]2[C@@H](OC)O[C@H](CO)[C@@H](OC(=O)Nc3cccc(F)c3)[C@@H]2OC1=O`, “active”.

These data come from the antibiotic and cytotoxicity screens of Wong et al. (2023).
